These results are taken from PubChem BioAssay (NCI).

The panel holds about 83,000 compounds, 20% with a hit somewhere; the sample as a whole holds those more often.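 Negative percent growth values reflect cell death: -40 means 40% of the cells present at the start died, and -100 means all died.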 Active and inactive are the calls of the source. How the source made its calls: active means growth percent below 10; inactive means the rest.

The test system of the assay is HL-60(TB) leukemia. The experiment in a line: NCI-60 one-dose screen, 48 h (100 = growth as untreated, 0 = no growth, -100 = all killed). Particulars: 10 µM unless noted.
Turning to `Cc1nc(N)nc2c1CCC(Nc1ccccc1)S2` (centres undefined), the growth is 97.1% (inactive). Consider `Cc1ccc(S(=O)(=O)Nc2cccc3[nH]c(C(F)(F)F)nc23)cc1`, for which the growth is 0.648% (active). The value for `CN(C)c1ccc(C(=O)OCCCCCCl)cc1` was 76% (inactive). As for `CCOC(=O)c1noc2c1CCc1c-2cn(Cc2ccc(OC)cc2)c1-c1cc(OC)c(OC)c(OC)c1`, the growth was -25.5% (active). Regarding `COc1ccc(C2=C(c3cccc(OC)c3)C(=O)c3ccc(C)nc3C2=O)cc1`, the growth was 41.1% (inactive).

`Nc1nc(C(=O)N/N=C/c2ccc(N3CCOCC3)cc2)nn1-c1ccc(S(N)(=O)=O)cc1`: the growth is 101% (inactive). For `CCN(CC)CCC(=O)Nc1ccc(Cn2nnc3c2C(=O)c2nnn(Cc4ccc(NC(=O)CCN(CC)CC)cc4)c2C3=O)cc1` the value was -36.4% (active); for `Nc1cc(N)c(N=Nc2ccc(S(=O)(=O)O)cc2)cc1N=Nc1ccc(-c2ccc(N=Nc3ccc(O)c(C(=O)O)c3)cc2)cc1`, 111% (inactive). For the compound `OC(CNC1CCCCC1)Cn1c2ccc(I)cc2c2cc(I)ccc21` (centres undefined), the growth was 93.7% (inactive). With `COc1cc(/C(C)=C(\c2ccc(Cl)cc2)c2ccc(OCCN3CCCC3)cc2)ccc1F`, the growth was 38.4% (inactive). For `CN(C)c1ccc2c(c1)OC(N)=C(C#N)C2c1ccc2c(c1)CCCN2C` (centres undefined) the value was 5.46% (active); for `O=C1Nc2ccc(Br)cc2C1=O`, 99.6% (inactive). On to `COc1cc(-c2cc(/C=C/C(=O)c3ccc(N)cc3)[nH]n2)cc(OC)c1OC`, for which the growth is 13.2% (inactive). As for `COCCCNc1nc(NC(=O)c2cc(Br)cc(C(F)(F)F)c2)cc(-c2cccnc2)n1`, the growth was 94.6% (inactive).
